Among the data in PubChem BioAssay AID784 (The Scripps Research Institute Molecular Screening Center, 2007) are activation values, retold here.

Among all 30,000 compounds or so, about 130 (0.43%) were called active. The sample as a whole holds a higher share of actives than the screen did. Unmarked numbers belong to inactive results. Rule as the data show it: active = activation above about 65%; inactive = the rest.

The target in the assay is Lysosomal acid glucosylceramidase (Homo sapiens) (UniProt P04062). The assay can be described thus: GBA activity enhancers in patient fibroblasts, primary screen, cell-based (AID 784).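 Also: 0% = vehicle wells and 100% = positive control wells.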 Particulars: L444P Gaucher fibroblasts, 4-MU-glucoside fluorescence, 3 days; at 10 µM; active compounds read high.
Sequence of Lysosomal acid glucosylceramidase (Homo sapiens) (P04062 whole entry L483P): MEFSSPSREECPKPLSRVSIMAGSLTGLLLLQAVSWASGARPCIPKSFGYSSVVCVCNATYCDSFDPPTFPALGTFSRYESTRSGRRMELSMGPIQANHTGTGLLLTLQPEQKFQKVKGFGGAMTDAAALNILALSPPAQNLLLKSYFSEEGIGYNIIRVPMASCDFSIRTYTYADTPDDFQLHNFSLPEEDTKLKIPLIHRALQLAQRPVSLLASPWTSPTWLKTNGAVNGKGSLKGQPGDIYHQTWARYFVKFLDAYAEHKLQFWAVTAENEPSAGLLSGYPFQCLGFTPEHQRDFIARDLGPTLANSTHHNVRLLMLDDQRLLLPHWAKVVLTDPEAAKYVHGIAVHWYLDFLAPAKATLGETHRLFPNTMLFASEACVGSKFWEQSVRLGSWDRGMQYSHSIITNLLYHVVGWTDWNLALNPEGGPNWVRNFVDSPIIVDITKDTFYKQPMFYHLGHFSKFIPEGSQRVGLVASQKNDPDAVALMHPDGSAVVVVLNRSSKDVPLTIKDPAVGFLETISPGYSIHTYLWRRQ
`CCOC(=O)c1c(NC(=O)CCC(=O)NCc2ccco2)sc2c1CCCC2`: the activation was -3.62%.

Consider `Cc1cccc(OCc2nnc(SCn3nnc4ccccc4c3=O)o2)c1`, for which the activation was 4.49%.

Consider `Cc1ccsc1C(=O)OCC(=O)c1cc2ccccc2o1`, for which the activation was 6.97%.

As for `CCN(CC(=O)NC(C)C)C(=O)CCNC(=O)c1ccc(Cl)cc1`, the activation is 21%.

As to `CCC(=O)Nc1nc(OC)cc(OC)n1`, the activation was -18.3%.

For `CC(C)(C)c1nc(NCC2CCCO2)c2nnn(Cc3ccccc3)c2n1` (configuration not stated), the activation was -23.9%.

With `CC(=O)N1CCC(C(=O)Nc2nc(-c3ccccc3)ns2)CC1`, the activation was -7.15%.

`CC(Cc1cccs1)NC(=O)NC1CCCCC1` (configuration not stated): the activation is -0.56%.

As to `CCCc1nnc(NC(=O)CN2C(=O)c3ccccc3S2(=O)=O)s1`, the activation is -21.6%.

With `CC(=O)Nc1cccc(NC(=O)c2c(-c3ccccc3)noc2C)c1`, the activation is -9.69%.

On to `NC(CSC12CC3CC(CC(C3)C1)C2)C(=O)O` (configuration not stated), for which the activation was -2.09%.

Regarding `Cc1nc(SC(C)C)[nH]c(=O)c1Cc1ccccc1`, the activation was 1.07%.

For `Cc1ccsc1CNn1cnnc1SCc1ccccc1F`, the activation was -2.23%.

As to `COc1ccc(Cn2c(=O)sc3ccccc32)cc1OC`, the activation was -6.04%.

With `COc1ccc(CCNC(=O)c2ccco2)cc1`, the activation is -11.6%.

As to `CCc1nc(N2CCN(c3nc(C)cc(C)n3)CC2)c2oc3ccccc3c2n1`, the activation was -1.58%.

As for `O=C(NCc1ccccn1)c1cc2ccccc2oc1=O`, the activation was -7.53%.

With `Cc1ccc(NC(=O)CS(=O)CC(=O)N(c2ccccc2)C(C)C(=O)NC2CCCC2)cc1` (configuration not stated), the activation is 0.43%.

With `CN1CCN(S(=O)(=O)c2ccc(NC(=O)c3ccco3)cc2)CC1`, the activation is -8.04%.

With `O=C(Cn1nnc(-c2ccccc2)n1)NCc1ccccc1`, the activation is -40%.

As to `O=C(NC1CCN(Cc2ccccc2)CC1)c1ccccc1F`, the activation is -0.98%.

For `Cc1ccc(C(=O)CSc2nc3ccccc3c(=O)n2N)o1`, the activation is -3.06%.

`O=C(Nc1ccc2c(c1)OCCO2)C1CCCN(c2ncccn2)C1` (configuration not stated): the activation is -35.2%.

As to `Cc1cc(N2CCN(Cc3ccc4c(c3)OCO4)CC2)n2ncnc2n1`, the activation is 4.34%.

Regarding `COc1ccc(NC(=O)c2c(C)oc3c2CCCC3)cc1`, the activation is 9.49%.

For `CCn1c(SCC(=O)NCC2CCCO2)nc2cc(S(=O)(=O)N3CCCCC3)ccc21` (configuration not stated), the activation was -14.9%.

In the case of `CCN(C(=O)CSc1ncn[nH]1)c1cccc2ccccc12`, the activation was 4.77%.

With `CN(C(=O)c1ccno1)c1nnc(-c2cccnc2)s1`, the activation was -12.7%.

For the compound `CC1(C)SC2c3ccccc3C(=O)N2[C@@H]1C(=O)NCc1ccco1` (some centres not stated), the activation is -2.64%.

On to `Cc1cc(C)c(S(=O)(=O)NCCCN2CCOCC2)cc1Br`, for which the activation was 17.8%.

For the compound `O=C(Nc1ccccc1)c1cccnc1Nc1ccccc1`, the activation was -10.1%.

Take `CCCn1c(SCC(=O)N2CCc3ccccc32)nnc1-c1ccncc1`: the activation is -11%.

With `Cn1c(=O)c2c(nc(CN3CCOCC3)n2Cc2ccccc2)n(C)c1=O`, the activation is -2.48%.

As to `CCOC(=O)c1sc(/N=C/Nc2nc(C)c(C(=O)OCC)s2)nc1C`, the activation was -5.05%.

Regarding `CC(=NC1CCN(Cc2ccccc2)CC1)c1c(O)[nH]c(=O)[nH]c1=O`, the activation was -6.5%.

Regarding `COc1ccc(C(=O)Cn2nnc(-c3ccc(N4CCOCC4)cc3)n2)cc1OC`, the activation is -17.5%.

Regarding `Clc1cccc(Cl)c1Cn1nnc(-c2cccs2)n1`, the activation was 10.2%.

Consider `COc1c(C)cccc1C(=O)Nc1cc(Cl)ccc1N1CCOCC1`, for which the activation is -42.8%.

On to `Cc1cc(C)c2nc(N3CCCC3)c(C#N)cc2c1`, for which the activation is 18.1%.

Turning to `O=C(CNCCO)NC12CC3CC(CC(C3)C1)C2`, the activation was 10%.

With `CC1(c2ccccc2Cl)NC(=O)N(CC(=O)NC(=O)NCc2ccco2)C1=O` (configuration not stated), the activation is -9.6%.

As to `O=C(Cn1cc(C(=O)c2cccs2)c2ccccc21)NCc1cccs1`, the activation was 5.52%.

`O=C(O)Cc1ccc(NC(=O)c2cccs2)cc1`: the activation was -9.31%.

Turning to `CCC(C)(C)NC(=O)C(c1cccn1C)N(Cc1ccc(C)cc1)C(=O)Cn1nnc2ccccc21` (configuration not stated), the activation was -4.98%.

As for `CCCCc1nc2ccccc2c(=O)n1NC(=O)c1c(O)c2cccc3c2n(c1=O)CC3`, the activation is 3.98%.

On to `COc1cc2c(cc1OC)C(c1ccncc1)CC(=O)N2` (configuration not stated), for which the activation was -30.8%.

For the compound `CCOc1ncccc1C(=O)OCc1cn2cc(Cl)ccc2n1`, the activation is 2.09%.

Consider `CCC(C)n1[nH]c(=O)cc1N` (configuration not stated), for which the activation is 4.55%.

In the case of `O=C(c1c(Cl)nc2sccn12)N1CCCc2ccccc21`, the activation is -24.6%.

Turning to `CCc1c(C)nc2ncnn2c1N1CCC(C(=O)NCc2ccc3c(c2)OCO3)CC1`, the activation is 9.86%.

As for `CCc1cc(=O)oc2cc(C)cc(OC(C)C(=O)O)c12` (configuration not stated), the activation is 12.8%.

`Cc1nn(-c2ccccc2)c(C)c1C(=O)OCC(=O)NC(=O)NC1CCCCC1`: the activation was 59.8%.

`Cc1ccc(S(=O)(=O)N(C)CC(=O)N2CCc3ccccc32)cc1`: the activation was 0.44%.

With `CNC(=O)C1CC(=O)N(Cc2ccc3c(c2)OCO3)C(=Nc2ccc(F)cc2)S1` (configuration not stated), the activation is -16.6%.

Regarding `COc1ccc(S(=O)(=O)N(CCCN2CCCC2=O)Cc2cc3c(C)ccc(C)c3[nH]c2=O)cc1`, the activation is -24.5%.

With `NC(=NC(=O)c1ccccc1)C1=C(O)CCC1=O`, the activation was 0%.

Turning to `Cc1c(NC(=O)Nc2ccccc2Cl)sc(=S)n1C`, the activation was -15.8%.

In the case of `O=P(O)(CP(=O)(c1ccccc1)c1ccccc1)c1ccccc1`, the activation is -3.68%.

As to `COC(=O)N1CN(C(=O)OC)CN(C(=O)OC)C1`, the activation was -8.85%.

Take `CC1Cc2ccccc2N1C(=O)Cn1cnc2ccccc2c1=O` (configuration not stated): the activation was -14.5%.

Take `O=C(NCc1cccnc1)c1cn(-c2ccccc2)nc1-c1cccs1`: the activation was -15.4%.

Consider `CCN1C(=O)CS/C1=N\c1nccs1`, for which the activation is -12.6%.
